# Laboratory results from PubChem BioAssay.
# Values without a mark were called inactive. Active and inactive are the calls of the source. Rule as the data show it, unless noted: active = inhibition above about 28%; inactive = the rest.
# Legend:
# [1] = StAR promoter reporter inhibitors, counter-screen for LRH-1 inverse agonist project, cell-based, luminescence, high throughput (AID 651611); details: StAR promoter luciferase reporter counterscreen, at 3.6 µM, hits give high values
# [2] = molecular target: Nuclear receptor subfamily 5 group A member 2 (Homo sapiens) (UniProt O00482); test: NR5A2 activity suppression in reporter cells – cell-based, luminescence, confirmation (AID 651613; in the data active = inhibition above about 42%;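 also: HEK293T cells co-transfected with LRH-1 and StAR promoter luciferase reporter; 0% = vehicle wells and 100% = parental cells lacking receptor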); details: cell-based LRH-1 luciferase reporter, inverse agonism; at 3.6 µM; hits give high values
# Sequence of Nuclear receptor subfamily 5 group A member 2 (Homo sapiens) (O00482 whole entry, looked up): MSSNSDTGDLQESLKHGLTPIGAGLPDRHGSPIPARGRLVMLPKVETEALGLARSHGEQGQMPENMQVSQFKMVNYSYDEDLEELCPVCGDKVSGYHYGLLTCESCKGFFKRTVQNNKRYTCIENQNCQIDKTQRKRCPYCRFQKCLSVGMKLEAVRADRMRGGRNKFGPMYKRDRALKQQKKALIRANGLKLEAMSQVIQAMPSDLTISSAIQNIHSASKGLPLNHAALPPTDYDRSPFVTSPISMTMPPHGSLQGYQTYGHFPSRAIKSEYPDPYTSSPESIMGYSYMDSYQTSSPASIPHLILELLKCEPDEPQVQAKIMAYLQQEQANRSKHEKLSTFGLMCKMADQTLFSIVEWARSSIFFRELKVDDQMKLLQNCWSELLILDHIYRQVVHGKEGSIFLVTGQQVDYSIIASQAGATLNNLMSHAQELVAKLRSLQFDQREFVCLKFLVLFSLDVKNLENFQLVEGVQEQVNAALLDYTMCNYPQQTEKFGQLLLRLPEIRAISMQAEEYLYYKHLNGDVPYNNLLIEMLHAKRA
# [3] = molecular target: Steroidogenic factor 1 (Homo sapiens) (UniProt Q13285); test: inverse agonism at SF1 nuclear receptor – cell-based, luminescence, high throughput, counter-screen for LRH-1 inverse agonist project (AID 651614; in the data active = inhibition above about 44%;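 also: cells cotransfected with StAR promoter reporter and SF1 expression vector; 0% = vehicle on cells with receptor and 100% = vehicle on cells lacking receptor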); details: cell-based SF1 luciferase reporter, at 3.6 µM, hits give high values
# Sequence of Steroidogenic factor 1 (Homo sapiens) (Q13285 whole entry, looked up, the tested form may be a part): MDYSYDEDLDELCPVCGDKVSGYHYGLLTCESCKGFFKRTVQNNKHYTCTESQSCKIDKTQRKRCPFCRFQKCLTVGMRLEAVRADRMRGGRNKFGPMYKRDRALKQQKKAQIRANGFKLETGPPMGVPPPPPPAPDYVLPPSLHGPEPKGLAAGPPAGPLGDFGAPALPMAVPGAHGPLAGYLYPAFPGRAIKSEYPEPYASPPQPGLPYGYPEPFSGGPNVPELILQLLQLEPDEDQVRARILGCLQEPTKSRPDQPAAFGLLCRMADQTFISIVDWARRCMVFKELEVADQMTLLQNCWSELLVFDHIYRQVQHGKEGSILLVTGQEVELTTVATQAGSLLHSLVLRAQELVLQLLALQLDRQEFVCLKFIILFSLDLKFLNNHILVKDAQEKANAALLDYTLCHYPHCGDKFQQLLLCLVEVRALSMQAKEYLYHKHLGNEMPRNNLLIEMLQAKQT
# [4] = compounds suppressing VP16-driven luciferase signal – cell-based, luminescence, high throughput, counter-screen for LRH-1 inverse agonist project (AID 651615; in the data active = inhibition above about 33%); details: Gal4-VP16 luciferase reporter cells, at 3.6 µM, hits give high values
Structure (SMILES),inhibition [1],inhibition [2],inhibition [3],inhibition [4]
COc1cc(NC(=O)CCl)ccc(=O)c1,47.9% (active),64.7% (active),68.2% (active),-57%
CCc1nc(SCC(=O)N2CCc3cc(OC)c(OC)cc3C2)c(C#N)cc1C,3.35%,47.4% (active),45.4% (active),1.24%
COc1cc2nc(/C=C/c3cc(OC)c(OC)c(OC)c3)sc2cc1SC,35.7% (active),45.1% (active),58.6% (active),-2.8%
CN(C)S(=O)(=O)c1ccc(C(=O)NCc2ccc3[nH]c4c(c3c2)CCCC4)cc1,24.6%,39.3%,54.4% (active),-9.28%
Cc1ccccc1-c1nnc(SCC(=O)Nc2cccc(C)c2C)o1,-7.62%,24.8%,26.9%,-3.77%
c1cnn(-c2nc(N3CCOCC3)nc(N3CCOCC3)n2)c1,29.5% (active),63.6% (active),48.2% (active),20.2%
O=C1CCN(CCCN2CCC(=O)N(Cc3ccccc3)C2=S)C(=S)N1Cc1ccccc1,-8.81%,27.2%,28.5%,-0.72%
CCC(NC(=O)CCl)c1ccc(C)cc1 (stereo not given),29.5% (active),67.3% (active),53.9% (active),-27.2%
CS(=O)(=O)N1CCCC(c2nc(-c3ccc(S(=O)(=O)NCc4ccccc4)cc3)no2)C1 (stereo not given),-1.45%,54.5% (active),52.7% (active),37.8% (active)
Cc1ccc(NC(=O)CSc2nc3[nH]c(=O)cc(O)c3s2)c(Br)c1,5.79%,56.3% (active),46.5% (active),-1.62%
COc1ccc(S(=O)(=O)Nc2ccc(CC#N)cc2)cc1,-4.36%,31.7%,29.7%,-0.34%
O=C(Cc1c(Cl)cccc1Cl)Nc1ccncc1,16.9%,53.1% (active),45.4% (active),-10%
Cc1ccc(NC(=O)CN2CCC(NC(=O)C3CCCCC3)CC2)c(Br)c1,11.8%,34%,44.9% (active),7.56%
CCc1ccccc1NC(=O)CSc1nnc([C@@H](NC(=O)OC(C)(C)C)C(C)C)o1,5.95%,45.9% (active),45.9% (active),0.4%
COc1ccc(N=C2NN=C(c3c(C)[nH]c4ccccc34)CS2)cc1,-7.38%,43.1% (active),32.1%,-7.14%
CN1CCN(c2ccccc2NC(=O)c2ccc(-c3cccc([N+](=O)[O-])c3)o2)CC1,11.9%,42.9% (active),49.6% (active),2.32%
COc1ccccc1Oc1nnnn1-c1ccc(C(N)=O)cc1,15.4%,48% (active),51.8% (active),-9.03%
CNc1nc2sc3c(c2c(=O)n1C)CC(C)(C)SC3,2.32%,34.9%,45.6% (active),-1.52%
Cc1cccc(NC(=O)c2ccc([N+](=O)[O-])o2)c1C,24.6%,64.2% (active),60.4% (active),-8.95%
CC[n+]1c(/C=C/c2ccc(N(C)C)cc2)ccc2ccccc21,71.9% (active),103% (active),86.6% (active),85% (active)
O=C1C=C(NCc2ccco2)C2(CCCCC2)O1,-2.64%,43.1% (active),46.6% (active),10.7%
CCOc1cc(/C=C2/C(=N)N3OC(C)=CC3=NC2=O)ccc1OCCOc1ccccc1,5.5%,46% (active),32.2%,-12.2%
O=C(COC(=O)c1ccccn1)Nc1cccnc1Cl,3.58%,40.5%,39.4%,-6.21%
O=C(N/N=C/c1ccc([N+](=O)[O-])s1)C(O)c1ccccc1 (stereo not given),25.9%,46.7% (active),62.2% (active),-11.9%
CC1(C)Cc2c(sc3nc(SCC(=O)NCc4ccco4)n(-c4ccccc4)c(=O)c23)CS1,14%,41.6% (active),40.7%,4.77%
